# Data: PubChem BioAssay (NCI)
# Compounds without any hit were thinned out: in the full panel of roughly 83,000, 20% have a hit.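 Cells were grown in 96-well plates and exposed to the test compound at a single concentration for 48 hours; results are reported as percent growth, with values below 10 considered active.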 Values without a mark were called inactive. The source made the active and inactive calls.
# Columns and labels:
# Assay in all cases: NCI-60 one-dose screen, 48 h (100 = growth as untreated, 0 = no growth, -100 = all killed)
# Conditions in all cases: 10 µM unless noted
# T-47D breast = test system: T-47D breast
# BT-549 breast = test system: BT-549 breast
# MDA-MB-435 melanoma = test system: MDA-MB-435 melanoma
# SW-620 colon = test system: SW-620 colon
# MCF7 breast = test system: MCF7 breast
# HCT-116 colon = test system: HCT-116 colon
# HCC-2998 colon = test system: HCC-2998 colon
# KM12 colon = test system: KM12 colon
Structure (SMILES),growth (T-47D breast),growth (BT-549 breast),growth (MDA-MB-435 melanoma),growth (SW-620 colon),growth (MCF7 breast),growth (HCT-116 colon),growth (HCC-2998 colon),growth (KM12 colon)
N#Cc1c(NC(=O)NCc2ccccc2)sc2c1CCCCC2,37.8%,26.2%,-40.5% (active),21.5%,19.1%,8.9% (active),24.5%,12.6%
COc1cc2c3c(c4c5ccccc5[nH]c4c2c(OC)c1OC)C(=O)N(CCN1CCOCC1)C3=O,66%,73.5%,73.9%,32.4%,32%,19.7%,69.5%,61%
COc1cc(-c2cc(-c3ccc(N(C)C)cc3)nc(N3CCOCC3)c2C#N)cc(OC)c1OC,29.5%,47.2%,4.97% (active),42.5%,36.2%,12.3%,19.8%,28.3%
Cn1cc(-c2nc(-c3c[nH]c4c(Cl)nccc34)cs2)c2cc(Br)ccc21,39.1%,95.7%,79.4%,98.6%,77.4%,88.8%,114%,86.2%
O=C(Nc1ccccc1C(=O)N/N=C(\c1ccccc1)c1ccccn1)c1ccc(F)cc1,12.7%,16.1%,29.5%,30.2%,12.7%,17%,32.5%,26.6%
CCCCCCCCCCCCCCCC[N+]1(C)CCN(SN2CC[N+](C)(CCCCCCCCCCCCCCCC)CC2)CC1,102%,87.7%,95.7%,57.7%,76.9%,31.6%,70%,78.2%
Clc1ccc(-c2ccc(CNCC3CCNCC3)o2)c(-c2ccccc2)c1,-75.2% (active),-5.56% (active),-92% (active),-85.9% (active),-73.9% (active),-87.2% (active),-77.6% (active),-84.2% (active)
COc1cc(NC(=O)CSc2nc3ccc(C)cc3c(=O)n2Cc2ccccc2)cc(OC)c1OC,22.8%,53.3%,67.3%,81.3%,71%,43.4%,76%,57.9%
CCNc1nc2cc(Nc3ccnc4cc(Cl)ccc34)ccc2o1,66.4%,81.4%,9.8% (active),54.9%,40.8%,42.3%,68.7%,38%
COc1ccc(/C=N/NC(=O)c2cnn3c2NC(c2ccccc2)C3)cc1OC (stereo not drawn),56%,42.3%,0.386% (active),44.4%,29.6%,22%,67%,44.6%
C=CC(=O)N[C@@H](/C=C/C(=O)OCC)Cc1ccc(-c2cc(Cl)cc(Cl)c2)cc1,-4.93% (active),4.23% (active),1.71% (active),11.7%,4.06% (active),11.1%,41.6%,24.2%
Cc1ccccc1NS(=O)(=O)c1cccc(C(=O)Nc2ccc(Br)cc2)c1,25.8% [25 µM],31.2% [25 µM],28.3% [25 µM],58.8% [25 µM],30% [25 µM],30.5% [25 µM],67.3% [25 µM],37.1% [25 µM]
c1ccc2cc(Cn3c(-c4cccc5ccccc45)[n+](Cc4ccc5ccccc5c4)c4c5ccccc5c5ccccc5c43)ccc2c1,-70.8% (active),-70.5% (active),-83.7% (active),-78.2% (active),-64.7% (active),-73.5% (active),-84.7% (active),-82.2% (active)
CCN1CCN(CCNc2nccc(-c3c(-c4cccc(OC)c4)nc4occn34)n2)S1(=O)=O,76.3%,111%,52.2%,132%,86.1%,99.8%,130%,100%
NS(=O)(=O)c1ccc(CCN2C(=O)C3C(C2=O)C2(Cl)C(Cl)=C(Cl)C3(Cl)C2(Cl)Cl)cc1 (stereo not drawn),94.4%,94.8%,108%,105%,92.5%,94%,93.8%,105%
CCCCCCNC(=O)Oc1ccc(/C(=C(\C)c2ccccc2)c2ccc(OCCN3CCCCC3)cc2)cc1,30.1%,64.2%,68.2%,34.1%,12.7%,33.9%,76.6%,49.2%

Structure (SMILES),growth (T-47D breast),growth (BT-549 breast),growth (MDA-MB-435 melanoma),growth (SW-620 colon),growth (MCF7 breast),growth (HCT-116 colon),growth (HCC-2998 colon),growth (KM12 colon)
C=CCn1c(-c2ccc(-c3nc4ccc(C)cc4[nH]3)cc2)n[nH]c1=S,97.5%,100%,98.1%,112%,82.8%,106%,108%,105%
CCOC(=O)[C@@H]1CCCN(S(=O)(=O)c2ccc(S(=O)(=O)N(CC)CC)c(F)c2)C1,53.3%,58.5%,75.6%,86.6%,61.8%,42%,92.5%,81.9%
CC(Sc1nc2ccccc2c(=O)n1CCc1ccc(S(N)(=O)=O)cc1)C(=O)Nc1ccc(Cl)cc1 (stereo not drawn),67.6%,102%,98.7%,98.1%,84.6%,79.9%,103%,97.5%
COc1cc(NC(C)CCCNC(=O)CCC(=O)NCCCNCCCCCCCCCCNCCCNC(=O)CCC(=O)NCCCC(C)Nc2cc(OC)cc3cccnc23)c2ncccc2c1 (stereo not drawn),28.5% [8 µM],95.5% [8 µM],75.8% [8 µM],73.4% [8 µM],24.3% [8 µM],69.4% [8 µM],79.8% [8 µM],89.2% [8 µM]
Cc1cc(Cl)nc(N(CCNc2ccnc3cc(Cl)ccc23)Cc2ccccn2)n1,-19.6% (active),75.4%,61.7%,56.6%,53.6%,17.3%,85.7%,64.1%
COc1cccc(C(=O)NNc2nc(Cl)nc(N3CCN(C(c4ccccc4)c4ccccc4)CC3)n2)c1,83.3%,81.6%,97.2%,33.9%,88%,39.2%,64%,90.2%
O=Cc1cc2ccccc2nc1Oc1ccc(C(F)(F)F)cc1,83.7%,99.7%,103%,67%,48.1%,102%,108%,92.4%
COC(=O)N[C@H]1CCc2c(Cl)c(OC)c(OC)c(OC)c2-c2ccc(SC)c(=O)cc21,40.4%,-4.69% (active),-49.9% (active),16.1%,10.8%,0.452% (active),21.5%,1.72% (active)
CCC(CC)NCC(C)(C)O,123%,106%,108%,107%,97.9%,103%,92.2%,104%
COc1ccc(-c2[nH][nH]c(=O)c2-c2nc3ccccc3s2)cc1,109%,97.6%,101%,101%,93.9%,101%,99.6%,101%
O=C(NCCNc1nccc(-c2c(-c3cccc(F)c3)nc3sccn23)n1)c1ccc(Cl)cc1,49%,75.9%,32.1%,65.2%,27.7%,33%,90.1%,62.8%
COc1ccc(C(=O)c2cc(OC)c(OC)c(OC)c2)cc1O,54.7%,12%,-41.1% (active),22.3%,6.25% (active),4.24% (active),12.4%,9.38% (active)
COc1cccc2c1c1nc3cc(C)c(C)cc3nc1n2CCN(C)C,30.1%,68.8%,31.3%,12.6%,4.64% (active),14.4%,44.6%,29.2%
O=C1c2ccc3c4c(ccc(c24)C(=O)N1CCCNCc1ccccc1Cl)C(=O)N(CCCNCc1ccccc1Cl)C3=O,-25.5% (active),-69% (active),-43.7% (active),-82.7% (active),-78.2% (active),-6.85% (active),-85.5% (active),-72.5% (active)
COc1ccc(C(C)=O)c(OC)c1,108%,106%,119%,106%,92%,103%,105%,110%
